Laboratory results reported in PMC7862700, “An all-to-all approach to the identification of sequence-specific readers for epigenetic DNA modifications on cytosine”.

Legend:
Assay in all cases: DAPPL (digital affinity profiling via proximity ligation, sequencing); 10 mM Tris-HCl pH 7.5, 50 mM NaCl, 1 mM DTT, 4% glycerol, room temperature, 30 min; GST-TFs on glutathione beads, 16-mer random dsDNA library, 0.1% formaldehyde crosslink after washing; high values mean tight binding
[1] = target: T1, FLI1 (Homo sapiens, UniProt Q01543 1-452); details: protein: recombinant; tags: N-terminal GST; dsDNA, one strand shown
T1 sequence: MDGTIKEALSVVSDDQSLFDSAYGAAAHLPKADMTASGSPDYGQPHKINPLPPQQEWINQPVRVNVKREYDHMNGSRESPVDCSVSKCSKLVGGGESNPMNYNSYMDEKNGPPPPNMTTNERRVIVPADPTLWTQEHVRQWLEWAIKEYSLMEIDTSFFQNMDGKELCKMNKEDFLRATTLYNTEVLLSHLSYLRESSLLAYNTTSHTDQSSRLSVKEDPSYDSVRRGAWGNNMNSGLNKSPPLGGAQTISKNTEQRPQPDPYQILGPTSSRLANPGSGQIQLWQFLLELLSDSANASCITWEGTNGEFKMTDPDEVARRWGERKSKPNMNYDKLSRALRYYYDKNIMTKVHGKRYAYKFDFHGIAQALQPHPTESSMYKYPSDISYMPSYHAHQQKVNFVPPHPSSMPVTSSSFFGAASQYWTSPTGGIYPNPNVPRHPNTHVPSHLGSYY
Procedure, shortened: (§1)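 Beads coated with glutathione captured GST-fused human transcription factors that had been expressed in yeast, and the factors were then given DNA barcodes and pooled with a tag-only sample. The pools were incubated with 200 nmole of a random double-stranded 16-mer DNA library in Tris/NaCl/DTT/glycerol buffer for 30 min at room temperature, washed, crosslinked with 0.1% formaldehyde and proximity-ligated with BsaI/T4 ligase at 37 °C for 1 h. PCR amplification and Illumina NextSeq500 sequencing came last. Binding signal is each hexamer's read frequency for a factor divided by its frequency for the tag-only sample.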

[2] = target: T2, ELK1 (Homo sapiens, UniProt P19419 1-428); details: protein: recombinant; tags: N-terminal GST; dsDNA, one strand shown
T2 sequence: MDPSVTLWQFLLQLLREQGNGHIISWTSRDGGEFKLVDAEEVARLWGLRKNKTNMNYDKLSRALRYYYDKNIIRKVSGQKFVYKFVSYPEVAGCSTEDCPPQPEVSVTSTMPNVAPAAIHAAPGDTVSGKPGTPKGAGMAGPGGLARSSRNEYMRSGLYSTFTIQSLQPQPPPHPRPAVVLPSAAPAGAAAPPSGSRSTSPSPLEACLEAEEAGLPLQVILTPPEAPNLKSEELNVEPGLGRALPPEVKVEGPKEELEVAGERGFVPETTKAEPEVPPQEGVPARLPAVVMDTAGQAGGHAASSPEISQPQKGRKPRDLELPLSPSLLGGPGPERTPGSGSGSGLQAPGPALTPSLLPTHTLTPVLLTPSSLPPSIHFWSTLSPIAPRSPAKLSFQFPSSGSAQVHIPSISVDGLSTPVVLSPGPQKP
Procedure, shortened: as §1

[3] = target: T3, GABPA (Homo sapiens, UniProt Q06546 1-454); details: protein: recombinant; tags: N-terminal GST; dsDNA, one strand shown
T3 sequence: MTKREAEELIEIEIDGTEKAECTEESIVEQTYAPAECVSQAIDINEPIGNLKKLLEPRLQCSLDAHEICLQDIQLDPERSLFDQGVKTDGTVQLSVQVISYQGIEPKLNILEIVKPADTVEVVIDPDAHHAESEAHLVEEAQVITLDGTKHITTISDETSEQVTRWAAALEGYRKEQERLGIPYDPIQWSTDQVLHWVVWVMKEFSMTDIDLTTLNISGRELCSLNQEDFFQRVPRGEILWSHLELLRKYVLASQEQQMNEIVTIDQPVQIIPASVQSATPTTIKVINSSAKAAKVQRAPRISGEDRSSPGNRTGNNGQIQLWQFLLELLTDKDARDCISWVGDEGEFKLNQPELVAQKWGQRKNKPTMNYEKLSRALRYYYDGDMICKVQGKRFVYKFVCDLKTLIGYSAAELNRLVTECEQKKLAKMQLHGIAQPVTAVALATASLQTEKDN
Procedure, shortened: as §1

[4] = target: T4, ERG (Homo sapiens, UniProt P11308 1-479); details: protein: recombinant; tags: N-terminal GST; dsDNA, one strand shown
T4 sequence: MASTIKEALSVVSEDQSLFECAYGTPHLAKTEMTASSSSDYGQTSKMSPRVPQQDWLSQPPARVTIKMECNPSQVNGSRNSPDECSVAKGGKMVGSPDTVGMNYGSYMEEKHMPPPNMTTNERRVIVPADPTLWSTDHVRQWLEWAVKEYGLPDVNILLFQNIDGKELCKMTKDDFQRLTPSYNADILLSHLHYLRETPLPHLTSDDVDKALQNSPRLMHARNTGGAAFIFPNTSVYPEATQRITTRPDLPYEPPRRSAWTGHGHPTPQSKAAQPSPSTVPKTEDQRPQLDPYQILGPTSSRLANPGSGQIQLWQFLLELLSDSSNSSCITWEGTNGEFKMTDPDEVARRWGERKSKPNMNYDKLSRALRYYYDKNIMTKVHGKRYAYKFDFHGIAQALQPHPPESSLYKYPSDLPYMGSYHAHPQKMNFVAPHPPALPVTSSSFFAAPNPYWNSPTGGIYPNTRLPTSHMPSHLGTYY
Procedure, shortened: as §1

[5] = target: ELF1 (Homo sapiens, UniProt P32519 1-619); details: protein: recombinant; tags: N-terminal GST; dsDNA, one strand shown
Procedure, shortened: as §1

[6] = target: T5, EHF (Homo sapiens, UniProt Q9NZC4 1-300); details: protein: recombinant; tags: N-terminal GST; dsDNA, one strand shown
T5 sequence: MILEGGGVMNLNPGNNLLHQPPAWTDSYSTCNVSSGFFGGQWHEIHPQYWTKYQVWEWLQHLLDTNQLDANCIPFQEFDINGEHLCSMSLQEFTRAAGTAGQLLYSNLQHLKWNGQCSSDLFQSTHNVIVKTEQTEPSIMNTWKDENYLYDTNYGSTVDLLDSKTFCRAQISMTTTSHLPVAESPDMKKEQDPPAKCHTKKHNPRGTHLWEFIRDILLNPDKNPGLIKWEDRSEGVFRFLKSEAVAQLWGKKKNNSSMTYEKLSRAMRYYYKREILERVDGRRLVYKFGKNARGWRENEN
Procedure, shortened: as §1

[7] = target: SPI1 (Homo sapiens, UniProt P17947 1-270); details: protein: recombinant; tags: N-terminal GST; dsDNA, one strand shown
Procedure, shortened: as §1

[8] = target: SPIB (Homo sapiens, UniProt Q01892 1-262); details: protein: recombinant; tags: N-terminal GST; dsDNA, one strand shown
Procedure, shortened: as §1

[9] = target: T6, ELK3 (Homo sapiens, UniProt P41970 1-407); details: protein: recombinant; tags: N-terminal GST; dsDNA, one strand shown
T6 sequence: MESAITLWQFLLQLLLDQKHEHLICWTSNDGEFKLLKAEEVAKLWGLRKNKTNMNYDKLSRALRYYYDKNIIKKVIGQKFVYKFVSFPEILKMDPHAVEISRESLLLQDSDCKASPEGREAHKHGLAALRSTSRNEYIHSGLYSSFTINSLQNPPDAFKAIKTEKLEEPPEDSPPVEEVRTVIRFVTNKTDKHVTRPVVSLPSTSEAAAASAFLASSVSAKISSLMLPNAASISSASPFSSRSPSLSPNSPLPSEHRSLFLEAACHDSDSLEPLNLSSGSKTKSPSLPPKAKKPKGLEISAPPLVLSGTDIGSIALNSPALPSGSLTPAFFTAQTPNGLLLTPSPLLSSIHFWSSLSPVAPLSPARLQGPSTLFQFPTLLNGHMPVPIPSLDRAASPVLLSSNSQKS
Procedure, shortened: as §1

[10] = target: T7, FEV (Homo sapiens, UniProt Q99581 1-238); details: protein: recombinant; tags: N-terminal GST; dsDNA, one strand shown
T7 sequence: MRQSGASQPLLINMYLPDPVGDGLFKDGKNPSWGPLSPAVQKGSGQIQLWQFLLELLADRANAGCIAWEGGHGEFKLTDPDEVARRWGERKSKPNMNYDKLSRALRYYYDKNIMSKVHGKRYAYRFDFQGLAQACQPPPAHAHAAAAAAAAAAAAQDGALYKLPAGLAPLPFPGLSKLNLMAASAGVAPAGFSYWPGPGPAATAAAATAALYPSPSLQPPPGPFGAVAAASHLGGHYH
Procedure, shortened: as §1

[11] = target: ETV5 (Homo sapiens, UniProt P41161 1-510); details: protein: recombinant; tags: N-terminal GST; dsDNA, one strand shown
Procedure, shortened: as §1

[12] = target: HSF1 (Homo sapiens, UniProt Q00613 1-529); details: protein: recombinant; tags: N-terminal GST; chain copies: 3; dsDNA, one strand shown
Procedure, shortened: as §1

[13] = target: T8, SPIC (Homo sapiens, UniProt Q8N5J4 1-248); details: protein: recombinant; tags: N-terminal GST; dsDNA, one strand shown
T8 sequence: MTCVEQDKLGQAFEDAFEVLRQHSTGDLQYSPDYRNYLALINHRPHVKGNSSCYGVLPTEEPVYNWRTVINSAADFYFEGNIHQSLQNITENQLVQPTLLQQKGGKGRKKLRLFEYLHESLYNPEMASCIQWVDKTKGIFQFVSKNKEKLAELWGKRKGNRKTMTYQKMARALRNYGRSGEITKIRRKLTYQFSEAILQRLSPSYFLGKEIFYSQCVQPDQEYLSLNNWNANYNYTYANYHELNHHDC
Procedure, shortened: as §1

[14] = target: ELF4 (Homo sapiens, UniProt Q99607 1-663); details: protein: recombinant; tags: N-terminal GST; dsDNA, one strand shown
Procedure, shortened: as §1

[15] = target: T9, ELK4 (Homo sapiens, UniProt P28324-2 1-405); details: protein: recombinant; tags: N-terminal GST; dsDNA, one strand shown
T9 sequence: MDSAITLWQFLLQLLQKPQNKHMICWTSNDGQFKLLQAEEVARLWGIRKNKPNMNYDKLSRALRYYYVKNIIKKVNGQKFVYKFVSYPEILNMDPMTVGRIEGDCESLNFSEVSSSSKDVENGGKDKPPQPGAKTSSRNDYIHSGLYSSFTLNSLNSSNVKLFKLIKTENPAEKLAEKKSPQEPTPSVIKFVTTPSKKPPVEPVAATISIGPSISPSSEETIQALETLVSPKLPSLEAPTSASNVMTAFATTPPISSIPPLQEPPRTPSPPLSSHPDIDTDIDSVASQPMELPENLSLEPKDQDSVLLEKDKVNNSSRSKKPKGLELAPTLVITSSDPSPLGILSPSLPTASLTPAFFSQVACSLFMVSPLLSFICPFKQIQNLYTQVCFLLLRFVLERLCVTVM
Procedure, shortened: as §1

[16] = target: T10, ETV2 (Homo sapiens, UniProt O00321 1-342); details: protein: recombinant; tags: N-terminal GST; dsDNA, one strand shown
T10 sequence: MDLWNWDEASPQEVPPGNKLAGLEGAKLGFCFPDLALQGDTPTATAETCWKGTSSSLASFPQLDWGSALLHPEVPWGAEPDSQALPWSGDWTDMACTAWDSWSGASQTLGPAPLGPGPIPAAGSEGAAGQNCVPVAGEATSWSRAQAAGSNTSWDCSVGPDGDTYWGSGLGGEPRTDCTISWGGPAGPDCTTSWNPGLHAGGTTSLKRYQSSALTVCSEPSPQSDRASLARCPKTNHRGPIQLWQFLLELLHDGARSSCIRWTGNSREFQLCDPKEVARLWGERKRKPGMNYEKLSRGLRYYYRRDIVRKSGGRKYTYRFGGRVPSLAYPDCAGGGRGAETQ
Procedure, shortened: as §1

[17] = target: T11, ELF3 (Homo sapiens, UniProt P78545 1-371); details: protein: recombinant; tags: N-terminal GST; dsDNA, one strand shown
T11 sequence: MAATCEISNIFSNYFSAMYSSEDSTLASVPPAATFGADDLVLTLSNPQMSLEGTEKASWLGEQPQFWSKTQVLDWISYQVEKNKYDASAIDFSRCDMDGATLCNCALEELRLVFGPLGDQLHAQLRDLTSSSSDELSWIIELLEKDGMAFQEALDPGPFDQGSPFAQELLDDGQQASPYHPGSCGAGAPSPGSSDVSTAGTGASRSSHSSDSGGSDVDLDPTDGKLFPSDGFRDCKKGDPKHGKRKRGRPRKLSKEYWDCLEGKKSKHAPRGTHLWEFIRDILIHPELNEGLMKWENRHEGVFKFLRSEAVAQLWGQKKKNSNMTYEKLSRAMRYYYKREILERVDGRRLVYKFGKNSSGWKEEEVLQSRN
Procedure, shortened: as §1

[18] = target: CRX (Homo sapiens, UniProt O43186 1-299); details: protein: recombinant; tags: N-terminal GST; dsDNA, one strand shown
Procedure, shortened: as §1

[19] = target: ETV1 (Homo sapiens, UniProt P50549 1-477); details: protein: recombinant; tags: N-terminal GST; dsDNA, one strand shown
Procedure, shortened: as §1

Sequence of HSF1 (Q00613 whole entry): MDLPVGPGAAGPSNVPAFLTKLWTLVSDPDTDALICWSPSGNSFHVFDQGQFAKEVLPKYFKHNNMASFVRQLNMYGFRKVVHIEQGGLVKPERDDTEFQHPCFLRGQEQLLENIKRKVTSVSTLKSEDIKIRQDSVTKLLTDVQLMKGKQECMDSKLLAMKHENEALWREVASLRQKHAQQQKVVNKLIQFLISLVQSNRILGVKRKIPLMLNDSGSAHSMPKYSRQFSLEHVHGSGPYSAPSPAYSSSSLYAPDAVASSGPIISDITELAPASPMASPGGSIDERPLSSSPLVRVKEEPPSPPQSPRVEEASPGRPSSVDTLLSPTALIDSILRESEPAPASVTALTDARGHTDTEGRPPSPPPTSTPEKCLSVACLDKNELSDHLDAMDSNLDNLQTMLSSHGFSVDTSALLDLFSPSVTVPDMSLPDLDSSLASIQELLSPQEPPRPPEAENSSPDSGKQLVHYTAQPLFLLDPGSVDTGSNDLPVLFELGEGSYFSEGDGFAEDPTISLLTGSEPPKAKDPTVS
Sequence of ELF1 (P32519 whole entry): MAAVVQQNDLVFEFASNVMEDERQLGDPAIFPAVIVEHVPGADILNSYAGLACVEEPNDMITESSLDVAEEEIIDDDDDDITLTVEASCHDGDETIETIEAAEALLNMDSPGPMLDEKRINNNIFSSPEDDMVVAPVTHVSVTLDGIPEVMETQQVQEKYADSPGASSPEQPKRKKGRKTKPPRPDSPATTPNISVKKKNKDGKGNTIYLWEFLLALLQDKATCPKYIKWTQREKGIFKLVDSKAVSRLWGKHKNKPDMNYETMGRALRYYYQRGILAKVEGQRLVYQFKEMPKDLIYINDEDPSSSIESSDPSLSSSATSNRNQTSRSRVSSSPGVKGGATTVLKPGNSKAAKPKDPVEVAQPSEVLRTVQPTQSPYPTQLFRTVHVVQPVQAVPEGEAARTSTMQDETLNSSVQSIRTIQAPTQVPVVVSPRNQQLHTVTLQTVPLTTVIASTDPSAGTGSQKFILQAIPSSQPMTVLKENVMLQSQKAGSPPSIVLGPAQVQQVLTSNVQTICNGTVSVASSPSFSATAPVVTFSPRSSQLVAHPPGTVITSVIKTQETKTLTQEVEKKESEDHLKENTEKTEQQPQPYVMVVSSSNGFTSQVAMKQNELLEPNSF
Sequence of CRX (O43186 whole entry): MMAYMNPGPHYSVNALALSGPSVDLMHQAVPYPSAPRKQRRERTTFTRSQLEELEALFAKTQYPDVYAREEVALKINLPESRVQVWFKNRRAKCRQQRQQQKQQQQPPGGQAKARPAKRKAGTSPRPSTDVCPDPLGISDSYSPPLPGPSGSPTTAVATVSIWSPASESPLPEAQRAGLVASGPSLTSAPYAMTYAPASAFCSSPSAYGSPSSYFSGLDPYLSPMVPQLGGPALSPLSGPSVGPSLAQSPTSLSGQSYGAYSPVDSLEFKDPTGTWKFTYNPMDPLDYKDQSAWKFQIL
Sequence of ETV1 (P50549 whole entry): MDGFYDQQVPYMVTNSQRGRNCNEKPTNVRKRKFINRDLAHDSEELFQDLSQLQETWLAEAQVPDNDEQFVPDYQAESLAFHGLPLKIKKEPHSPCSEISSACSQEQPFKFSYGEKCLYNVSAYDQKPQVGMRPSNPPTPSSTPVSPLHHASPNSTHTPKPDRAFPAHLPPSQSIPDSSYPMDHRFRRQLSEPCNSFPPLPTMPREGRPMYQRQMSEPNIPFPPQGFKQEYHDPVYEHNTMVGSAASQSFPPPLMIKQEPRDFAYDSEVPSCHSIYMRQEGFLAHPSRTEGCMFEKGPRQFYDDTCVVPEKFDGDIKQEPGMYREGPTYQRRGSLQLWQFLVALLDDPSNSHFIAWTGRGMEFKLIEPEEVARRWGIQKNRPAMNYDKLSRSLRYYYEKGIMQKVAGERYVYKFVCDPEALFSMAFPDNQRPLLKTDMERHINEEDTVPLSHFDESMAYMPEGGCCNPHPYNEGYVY
Sequence of ELF4 (Q99607 whole entry): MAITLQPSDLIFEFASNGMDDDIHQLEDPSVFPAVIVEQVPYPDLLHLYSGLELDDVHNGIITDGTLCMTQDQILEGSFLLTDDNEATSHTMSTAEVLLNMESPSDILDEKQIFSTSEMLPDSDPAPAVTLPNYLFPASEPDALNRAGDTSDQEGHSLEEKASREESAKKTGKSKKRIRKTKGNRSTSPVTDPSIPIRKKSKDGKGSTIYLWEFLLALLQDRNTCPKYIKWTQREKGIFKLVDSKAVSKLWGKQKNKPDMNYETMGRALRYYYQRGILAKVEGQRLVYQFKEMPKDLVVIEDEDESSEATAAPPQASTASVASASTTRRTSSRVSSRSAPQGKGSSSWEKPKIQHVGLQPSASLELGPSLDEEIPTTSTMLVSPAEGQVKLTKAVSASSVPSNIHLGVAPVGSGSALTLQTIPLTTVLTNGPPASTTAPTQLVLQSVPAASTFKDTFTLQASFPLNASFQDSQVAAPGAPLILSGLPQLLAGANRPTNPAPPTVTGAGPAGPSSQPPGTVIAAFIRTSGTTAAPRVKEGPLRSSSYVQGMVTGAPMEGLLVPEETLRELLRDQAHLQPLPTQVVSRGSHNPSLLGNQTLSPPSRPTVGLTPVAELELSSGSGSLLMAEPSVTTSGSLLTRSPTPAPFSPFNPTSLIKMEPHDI
Sequence of SPIB (Q01892 whole entry): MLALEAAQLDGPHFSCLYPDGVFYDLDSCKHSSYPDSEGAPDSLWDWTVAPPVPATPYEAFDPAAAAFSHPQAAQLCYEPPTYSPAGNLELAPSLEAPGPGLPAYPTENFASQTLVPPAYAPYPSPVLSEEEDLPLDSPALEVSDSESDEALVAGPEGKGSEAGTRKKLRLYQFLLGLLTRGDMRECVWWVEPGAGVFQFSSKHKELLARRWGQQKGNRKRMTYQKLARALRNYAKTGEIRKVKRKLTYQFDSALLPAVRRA
Sequence of ETV5 (P41161 whole entry): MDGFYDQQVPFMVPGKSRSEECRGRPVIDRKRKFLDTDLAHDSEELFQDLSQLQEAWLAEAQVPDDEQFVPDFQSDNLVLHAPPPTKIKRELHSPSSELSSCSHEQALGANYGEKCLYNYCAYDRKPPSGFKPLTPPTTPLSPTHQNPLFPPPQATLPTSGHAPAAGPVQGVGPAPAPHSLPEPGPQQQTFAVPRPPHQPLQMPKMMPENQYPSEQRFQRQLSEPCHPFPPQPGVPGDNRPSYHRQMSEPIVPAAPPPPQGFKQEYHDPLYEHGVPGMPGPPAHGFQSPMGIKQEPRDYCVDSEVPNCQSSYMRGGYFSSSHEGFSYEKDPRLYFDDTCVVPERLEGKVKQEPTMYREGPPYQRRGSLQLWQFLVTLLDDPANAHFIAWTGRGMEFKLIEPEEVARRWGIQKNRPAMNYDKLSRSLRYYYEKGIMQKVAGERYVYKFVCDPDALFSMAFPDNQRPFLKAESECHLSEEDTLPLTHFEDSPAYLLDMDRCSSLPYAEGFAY

Sequence: CCTTCT
- binding signal [1]: 1.62 fold enrichment (6-mer frequency, TF over GST control)
- binding signal [2]: 1.42 fold enrichment (6-mer frequency, TF over GST control)
- binding signal [3]: 1.6 fold enrichment (6-mer frequency, TF over GST control)
- binding signal [4]: 1.54 fold enrichment (6-mer frequency, TF over GST control)
- binding signal [5]: 1.63 fold enrichment (6-mer frequency, TF over GST control)
- binding signal [6]: 1.67 fold enrichment (6-mer frequency, TF over GST control)
- binding signal [7]: 1.67 fold enrichment (6-mer frequency, TF over GST control)
- binding signal [8]: 1.56 fold enrichment (6-mer frequency, TF over GST control)
- binding signal [9]: 1.79 fold enrichment (6-mer frequency, TF over GST control)
- binding signal [10]: 1.59 fold enrichment (6-mer frequency, TF over GST control)
- binding signal [11]: 1.59 fold enrichment (6-mer frequency, TF over GST control)
- binding signal [12]: 2.98 fold enrichment (6-mer frequency, TF over GST control)
- binding signal [13]: 1.63 fold enrichment (6-mer frequency, TF over GST control)
- binding signal [14]: 1.76 fold enrichment (6-mer frequency, TF over GST control)
- binding signal [15]: 1.68 fold enrichment (6-mer frequency, TF over GST control)
- binding signal [16]: 1.65 fold enrichment (6-mer frequency, TF over GST control)
- binding signal [17]: 1.54 fold enrichment (6-mer frequency, TF over GST control)
- binding signal [18]: 1.92 fold enrichment (6-mer frequency, TF over GST control)
- binding signal [19]: 1.63 fold enrichment (6-mer frequency, TF over GST control)
